# Molecular target: Bromodomain-containing protein 4 (Homo sapiens) (UniProt O60885)
# Details: Compound concentration 20.0 uM, Protein concentration 2.0 uM, Result type QC Liability
row,Compound,ΔTm
1,COc1cc(C(=O)NC2CCN(C)CC2)ccc1Nc1ncc2c(n1)N(C1CCCC1)CC(F)(F)C(=O)N2C,7.37 °C
2,CN1Cc2nccc(-c3cn(C)nc3-c3ccc(F)cc3)c2C1=O,-1.27 °C
3,N[C@@H](CC(=O)O)Cn1nnc(-c2ccc(Oc3ncc(Cl)cc3F)cc2)n1,-12.6 °C
4,COc1cnccc1Nc1nc(-c2nn(Cc3c(F)cc(OCCO)cc3F)c3ccccc23)ncc1OC,0.84 °C
5,CC(=O)N1CCC(c2ccc(C(=O)NC3=NCCN3)cc2C(F)(F)F)CC1,-0.26 °C
6,Cc1cc(OC2CCS(=O)(=O)CC2)cc(C)c1-c1cccc(COc2ccc(C(=O)O)c(F)c2)c1,-3.26 °C
7,COc1cc(Nc2cnc(C#N)c(O[C@H](C)CN(C)C)n2)ncc1-c1cnn(C)c1,-1.55 °C
8,O=C(NCCN1CCOCC1)c1ccc2nn(CCOc3ccc(Cl)cc3)cc2c1,0.04 °C
9,Cc1c(CN2CCC3(CC2)CN(c2ncnc4sc(CC(F)(F)F)cc24)C3)ccc2c1cc(C#N)n2CC(N)=O,1.17 °C
10,CN(C)[C@H]1CC[C@H](Nc2ncc3ncnc(Nc4ccc(F)c(Cl)c4)c3n2)CC1,-0.7 °C
11,C[C@]12CC[C@@H]3c4ccc(O)cc4CC[C@H]3[C@@H]1C[C@H]1OC(=O)C[C@]12O,-11.6 °C
12,CO[C@H]1CC[C@H](N(c2cc(F)c(Oc3ncc(Cn4nccn4)cc3C(F)(F)F)cc2C(=O)O)C(=O)[C@H]2CC[C@H](C)CC2)CC1,0.94 °C
13,Cc1ccc(-c2cn3nc(C(=O)NC4(c5ccc(F)cc5)CN(C)C4)c(C(C)C)c3c(=O)[nH]2)cc1C,-24.1 °C
14,CCc1ncnc(N2CCN(C(C)=O)CC2)c1C#Cc1ccc(N)nc1,-1.64 °C

# — ChEMBL document CHEMBL5308504, “Tm Shift (DSF) assay results for EUbOPEN Chemogenomics Library” (2023)
